# Assay results as given in PubChem BioAssay AID574 (The Scripps Research Institute Molecular Screening Center, 2007).
# About 450 (0.69%) of roughly 65,000 compounds were called active. What follows is part of a selection rich in actives, with near analogues and random picks from the rest. Values without a mark were called inactive.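 How the source made its calls: active means activation above a set limit, the screen-wide mean activation plus 3 SD (cut at about 8.5% in these data); inactive means the rest.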
# Target: 5-hydroxytryptamine receptor 1E (Homo sapiens) (UniProt P28566)
# Assay: 5-HT1E receptor agonists, primary screen, cell-based, HTS (AID 574);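 further: 100% = positive control agonist at 1 µM giving full maximal response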
# Details: CHO 5-HT1E Ga15 NFAT-bla reporter, FRET; at 6 µM; stronger effect = higher value; 0% DMSO wells, 100% control agonist wells
# 5-hydroxytryptamine receptor 1E (Homo sapiens), sequence (P28566 whole entry, looked up): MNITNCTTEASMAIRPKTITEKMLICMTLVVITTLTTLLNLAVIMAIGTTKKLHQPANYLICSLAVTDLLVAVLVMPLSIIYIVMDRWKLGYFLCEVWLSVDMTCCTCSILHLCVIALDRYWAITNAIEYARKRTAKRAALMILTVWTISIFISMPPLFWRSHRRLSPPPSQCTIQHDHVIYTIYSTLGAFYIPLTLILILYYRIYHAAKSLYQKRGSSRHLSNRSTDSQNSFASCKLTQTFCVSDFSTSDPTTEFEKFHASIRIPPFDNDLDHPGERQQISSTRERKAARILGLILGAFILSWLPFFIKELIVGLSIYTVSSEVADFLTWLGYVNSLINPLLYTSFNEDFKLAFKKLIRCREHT
row,SMILES,activation
1,O=C(O)CN(Cc1ccco1)S(=O)(=O)c1ccc(F)cc1,0%
2,Cc1ccc(S(=O)(=O)N2C3C=CC(C3)C2C(=O)O)cc1 (stereo not given),-0.4%
3,Fc1ccccc1CCNc1nnnn1-c1ccccc1,-0.5%
4,COCCCNC(=O)C1CC(=O)N(c2ccc(C)cc2)C1 (stereo not given),-1.2%
5,CCc1c(C)nc(N)n2c(SCC(=O)N3CCN(c4ccccc4)CC3)nnc12,-0.4%
6,CS(=O)(=O)N(C(=O)NC(=O)NC1CCS(=O)(=O)C1)C1CCCCC1 (stereo not given),0.1%
7,COc1ccc(S(=O)(=O)Nc2ccc(S(=O)(=O)N3CCCCC3)cc2)cc1OC,0.4%
8,O=C(Nc1ccccc1)Nc1ccccc1C(=O)NCc1ccco1,-0.6%
9,CC(C)OC(=O)CN1C(=O)c2ccccc2C1=O,0.5%
10,CCN(CC)P(=O)(C(NC(=O)OC)C(F)(F)C(F)(F)C(F)(F)C(F)F)N(CC)CC (stereo not given),0.8%
11,O=C(Nc1ccccc1C(=O)N1CCOCC1)C1CCC(=O)N1C1CCCC1 (stereo not given),0.6%
12,C=CCn1c(N)c(C(=O)OCC(C)C)c2nc3ccccc3nc21,0.4%
13,O=C(NC1CCCCC1)C1CCCN(S(=O)(=O)c2cccs2)C1 (stereo not given),-0.4%
14,CCOc1ccccc1C1C(C(=O)OC)=CN(C)C=C1C(=O)OC,7.1%
15,CCOC(=O)c1sc(N(Cc2ccccc2)C(=O)CN2C(=O)CN(C)C2=O)nc1C,0.8%
16,Cc1nc(NCCN)c(C#N)c2c1COC(C)(C)C2,-0.4%
17,C=CCn1c(COc2ccccc2)nnc1SCC(=O)NCC(=O)OCC,-0.3%
18,O=C(c1cccc(C(=O)N2CCN(c3ccc(F)cc3)CC2)c1)N1CCN(c2ccc(F)cc2)CC1,0.7%
19,Cc1cc(=O)oc(C)c1C(=O)NCc1ccc(F)cc1,-0.2%
20,CN(C)CCCn1c(N)c(C#N)c2nc(C#N)c(C#N)nc21,3.5%
21,COC(=O)c1ccc(NC(=O)c2ccco2)cc1,0.1%
22,CC1(C)C/C(=C(/C#N)C(N)=O)CCO1,-0.1%
23,CCOC(=O)CSc1nc2sc3c(c2c(=O)[nH]1)CC(C)(C)OC3,-0.1%
24,COC(=O)C(C)C1Sc2ccccc2NC1=O (stereo not given),0.6%
25,CC1CN(c2cc(=O)n(Cc3ccc(F)cc3)c(=O)[nH]2)CC(C)O1 (stereo not given),0.8%

row,SMILES,activation
1,N#Cc1nc(Cc2cccc3ccccc23)oc1NCc1ccc2c(c1)OCO2,10.4% (active)
2,Cc1c2cnn(-c3ccccc3)c(=O)c2c(C)n1CCCC(=O)N1CCN(C)CC1,1%
3,FC(F)(F)c1cc(-c2cccs2)nc(NCc2ccco2)n1,-1.9%
4,CC(=O)Nc1cccc(Oc2cc(C#N)c(C#N)cc2N2CCOCC2)c1,-0.6%
5,CC(C)Cn1c(N)c(C(=O)NCc2cccs2)c2nc3ccccc3nc21,18.4% (active)
6,COc1cccc(C(CC(=O)NCCN2CCOCC2)NS(=O)(=O)c2ccc(C)cc2)c1OC (stereo not given),0.5%
7,Cc1ccc(CCn2c3c(c4ccccc42)CN(C)CC3)cn1,0.2%
8,CC1(C)Cc2ccccc2-c2nnc(-c3cccc(O)c3)n21,0.2%
9,CCC1CCCCN1CCNS(=O)(=O)c1ccc2c(c1)CCN2C(C)=O (stereo not given),-0.3%
10,Cc1ccc(F)cc1NC(=O)c1ccc2c(c1)OCO2,-0.9%
11,CCSc1nc(=S)n(CC)c(C)c1C(C)=O,-0.3%
12,CCCCOc1ccccc1/C=c1/sc2nc(-c3oc4ccccc4c3C)nn2c1=O,0.1%
13,CC(=O)N1CCN(c2cccc(C)c2C)CC1,0.3%
14,CCOc1ccc(NC(=O)N2CCN(CC)CC2)cc1,-0.5%
15,CC(=O)c1cccc(NC(=O)N2CCCC2C(=O)NCCC(C)C)c1 (stereo not given),-0.1%
16,Cc1nc(NC(CC(C)C)C(=O)O)c2nc(C)oc2n1 (stereo not given),-1.1%
17,CC(C)(C)OC(=O)c1c(N)n(CCCN2CCCC2=O)c2nc3ccccc3nc12,2.2%
18,CCOC(=O)CCc1c(C)c(C#N)c2[nH]c3ccccc3n2c1=O,-0.2%
19,O=C1NC(c2ccncc2)Nc2sc3c(c21)CCCC3 (stereo not given),0.1%
20,CCOc1c(OC)cc(C2C(C#N)=C(N)Oc3n[nH]c(-c4ccncc4)c32)cc1OC (stereo not given),0.7%
21,CCOc1ccc(Cn2c(SCCCCC#N)nc3c2c(=O)n(C)c(=O)n3C)cc1OCC,0.1%
22,CCNc1nc(NCC)nc(N(C)n2cnnc2)n1,1.1%
23,Cc1cc(=O)n2nc(N3CCCC(C(=O)N4CCN(C)CC4)C3)sc2n1 (stereo not given),0%
24,CSc1nc2ccc(S(=O)(=O)N3CCc4ccccc43)cc2s1,0.9%
25,CCOC(=O)N1CCC(NC(=O)c2ccc3nc(N4CCOCC4)sc3c2)CC1,-0.6%

row,SMILES,activation
1,COc1ccc(S(=O)(=O)Nc2ccc3c(c2)OCO3)cc1Cl,-1.3%
2,CC(C)=C(NC(=O)c1ccco1)C(=O)NCCc1nc2ccccc2[nH]1,1.5%
3,CN(C)c1ccnc2sc3c(=O)n(Cc4ccccc4)cnc3c12,0.2%
4,CCn1c(=N)c(S(=O)(=O)c2ccc(F)cc2)cc2c(=O)n3ccccc3nc21,4.4%
5,O=C(CS(=O)(=O)Cc1ccccc1)Nc1cccnc1,1.1%
6,CCCc1nnc(NC(=O)c2cc(OC)cc(OC)c2)s1,0.7%
7,CCCN1C(=O)C(NC(C)=O)c2cc(OC)ccc21 (stereo not given),0.7%
8,COc1ccccc1C(=O)N1CCN=C1SCc1cccnc1,-0.4%
9,N#Cc1c(/N=C/N2CCCC2)oc(-c2ccccc2)c1-c1ccccc1,0.2%
10,CCCC1C(c2ccccc2)C(C#N)(C#N)C2(C#N)CC1(N)NC2=O (stereo not given),0.5%
11,CCOc1ccc(-n2c(SC(C)C(=O)OC)nc3c(c2=O)SCC3)cc1 (stereo not given),0.4%
12,Cc1ccc(NC2=NC(c3ccccc3)n3c(nc(C)cc3=O)N2)cc1 (stereo not given),0.3%
13,O=C(O)C1CCN1C1CCCCC1 (stereo not given),-0.7%
14,Cc1cc(=O)[nH]c(SCC(N)=O)c1C#N,0.8%
15,COc1ccc(/C(O)=C2/C(=O)C(=O)N(c3nc(C)c(C)s3)C2c2ccco2)cc1 (stereo not given),0.5%
16,Cc1ccnc(SCCn2c(N(C)Cc3ccccc3)nc3c2c(=O)n(C)c(=O)n3C)n1,-0.1%
17,Cn1nnnc1SCc1cc(=O)[nH]c2ccccc12,-0.5%
18,Cc1cnc(C(=O)OCC(=O)Nc2ccc(Cl)cc2Cl)cn1,0.2%
19,Cc1cccc2c1N(CC(=O)OC(C)C)C(=O)C2=O,0.3%
20,CCCCn1nnnc1NCc1cc(OC)c(OC)c(OC)c1,-0.7%
21,CC(c1ccccc1)n1c(NCCCn2ccnc2)nc2c1c(=O)[nH]c(=O)n2C (stereo not given),-0.6%
22,Cc1nnc(SCC(=O)N2CCc3ccccc32)n1-c1ccccc1,-0.4%
23,COc1cccc(OCC(O)CN2CCN(CCO)CC2)c1 (stereo not given),-0.1%
24,CCOCC(=O)NCc1ccc2c(c1)cc(C)n2C,0.7%
25,COc1cccc2cc(C(=O)N(C)C)c(=O)oc12,0.2%

row,SMILES,activation
1,CN(C(=O)C1CCOC1)c1nnc(-c2cccnc2)s1 (stereo not given),-1.1%
2,c1n[nH]c(NCc2ccc3c(c2)OCO3)n1,-0.5%
3,COCCCNC(=O)COc1cc(C)c(Cl)c(C)c1,-0.3%
4,CCOc1ccc(-c2nnn(CC(=O)N3CCN(c4ccc(OC)cc4)CC3)n2)cc1OCC,-1.1%
5,CCCOc1ccccc1C(=O)NCCCC(=O)O,0%
6,CC(C)CNC(=O)C1CCCN(S(=O)(=O)c2ccc(-n3cnnn3)cc2)C1 (stereo not given),-0.3%
7,COc1ccc(CC(=O)n2nc(-c3cccnc3)nc2N)cc1,0.2%
8,C=C(C)CSc1nc(N)c2c3c(sc2n1)CCC3,0.3%
9,Cn1c(=O)cc(OCCCC(=O)N2CCN(Cc3ccc4c(c3)OCO4)CC2)c2ccccc21,0.8%
10,O=C(COc1ccccc1)NCc1ccc2c(c1)OCO2,-0.5%
11,O=C(Cn1cc2c(n1)CCCCC2)NCCN1CCOCC1,9.7% (active)
12,O=C(CC(Cc1ccccc1)C(=O)O)NCCc1ccc2c(c1)OCO2 (stereo not given),10.3% (active)
13,COc1ccc(C(=O)N(Cc2ccc(N(C)C)cc2)C2CCS(=O)(=O)C2)cc1 (stereo not given),0.3%
14,CC(C)Cn1c(CCC(=O)O)ccc1-c1cccs1,0.6%
15,CCOC(=O)C1(c2ccccc2)NC(c2ccc(N(C)C)cc2)C2C(=O)N(C)C(=O)C21 (stereo not given),0.7%
16,CCS(=O)(=O)N1CCN(C(=O)c2cccs2)CC1,0.5%
17,Cc1ccc(C(=O)COc2cccc(NC(=O)c3ccco3)c2)cc1,0.2%
18,O=C(O)CC(Cn1cnnn1)c1ccccc1 (stereo not given),1.2%
19,O=S(=O)(c1ccc(OCC(O)CN2CCN(c3ccccc3Cl)CC2)cc1)N1CCOCC1 (stereo not given),1.6%
20,CCC(C)Sc1nc2c(c(=O)[nH]c(=O)n2C)n1CC(O)COc1cccc2ccccc12 (stereo not given),1.1%
21,Cc1cn(COC/C=C/c2ccccc2)c(=O)[nH]c1=O,0.2%
22,O=C(CN(Cc1ccccc1)C(=O)c1ccc2c(c1)OCCO2)NCc1ccc2c(c1)OCO2,-1.2%
23,O=C(CC(NCCN1CCOCC1)C(=O)O)Nc1cccc(Cl)c1 (stereo not given),-1.2%
24,C=CCn1c(N)c(S(=O)(=O)c2cccs2)c2nc3ccccc3nc21,0.2%
25,COc1cccc2cc(C(C)N(CCCN3CCOCC3)C(=O)Nc3ccc(Cl)cc3)oc12 (stereo not given),15.9% (active)
